# Only a selection was taken, and the strongest signals are over-represented in it overall.
# B1: HPA (Helix pomatia), Q575S3 (protein)
# chain: MWAHLTGLLLICALSLSAAQRAQTGEIDCGSDSSWPKDPSDNPNRDNTREIVKHVTFSPQFCREPKVILSVTTLDAEHTKNLRYEARLKSVSPSGLSASCYSWHDGTIYRMKLSWLAVED
# Legend:
# Assay in all cases: glycan array binding signal (z-score within array); higher = stronger binding
# Details in all cases: glycan notation: IUPAC condensed, linker removed
# [1] = molecular target: Fuc(a1-2)Gal(b1-3)[Fuc(a1-4)]GlcNAc(b1-2)Man(a1-3)[Fuc(a1-2)Gal(b1-3)[Fuc(a1-4)]GlcNAc(b1-2)Man(a1-3)]Man(b1-4)GlcNAc(b1-4)GlcNAc
# How it was run: (§1)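 From the Consortium for Functional Glycomics database, 3228 arrays were curated, keeping only those whose protein sequence was available. Binding is given as a within-array Z-score averaged across arrays sharing a protein sequence and across linkers. Negative Z-scores can be read as non-binding.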
# [2] = molecular target: Fuc(a1-2)Gal(b1-4)Fuc(a1-3)]GlcNAc(b1-2)Man(a1-3)[Fuc(a1-2)Gal(b1-4)[Fuc(a1-3)]GlcNAc(b1-2)Man(a1-6)]Man(b1-4)GlcNAc(b1-4)GlcNAc
# How it was run: as §1
# [3] = molecular target: Fuc(a1-2)Gal(b1-4)GlcNAc(b1-2)Man(a1-3)[Fuc(a1-2)Gal(b1-4)GlcNAc(b1-2)Man(a1-6)]Man(b1-4)GlcNAc(b1-4)[Fuc(a1-6)]GlcNAc
# How it was run: as §1
# [4] = molecular target: Fuc(a1-2)Gal(b1-4)[Fuc(a1-3)]GlcNAc
# How it was run: as §1
# [5] = molecular target: Fuc(a1-2)Gal(b1-4)[Fuc(a1-3)]GlcNAc(b1-2)Man(a1-3)[Fuc(a1-2)Gal(b1-4)[Fuc(a1-3)]GlcNAc(b1-2)Man(a1-6)]Man(b1-4)GlcNAc(b1-4)GlcNAc
# How it was run: as §1
# [6] = molecular target: Fuc(a1-2)[GalNAc(a1-3)]Gal(b1-3)GalNAc(a1-3)[Fuc(a1-2)]Gal(b1-4)GlcNAc
# How it was run: as §1
# [7] = molecular target: Fuc(a1-2)[GalNAc(a1-3)]Gal(b1-3)GalNAc(b1-3)Gal(a1-4)Gal(b1-4)Glc
# How it was run: as §1
# [8] = molecular target: Fuc(a1-2)[GalNAc(a1-3)]Gal(b1-4)GlcNAc(b1-3)Gal(b1-4)GlcNAc
# How it was run: as §1
# [9] = molecular target: Fuc(a1-2)[GalNAc(a1-3)]Gal(b1-4)GlcNAc(b1-3)Gal(b1-4)GlcNAc(b1-3)Gal(b1-4)GlcNAc
# How it was run: as §1
# [10] = molecular target: Fuc(a1-2)[GalNAc(a1-3)]Gal(b1-4)GlcNAc(b1-6)GalNAc
# How it was run: as §1
# [11] = molecular target: Fuc(a1-2)[GalNAc(a1-4)]Gal(b1-4)GlcNAc
# How it was run: as §1
# [12] = molecular target: Fuc(a1-3)[Gal(b1-4)]GlcNAc(b1-4)Gal(b1-4)[Fuc(a1-3)]GlcNAc(b1-4)Gal(b1-4)[Fuc(a1-3)]GlcNAc
# How it was run: as §1
# [13] = molecular target: Fuc(a1-3)[Gal(b1-4)]GlcNAc(b1-6)[Gal(b1-3)GlcNAc(b1-3)]Gal(b1-4)Glc
# How it was run: as §1
# [14] = molecular target: Gal(a1-3)Gal(b1-4)Glc
# How it was run: as §1
# [15] = molecular target: Gal(b1-2)Gal
# How it was run: as §1
# [16] = molecular target: Gal(b1-3)Gal(b1-4)GlcNAc(b1-2)Man(a1-3)[Gal(b1-3)Gal(b1-4)GlcNAc(b1-2)Man(a1-6)]Man(b1-4)GlcNAc(b1-4)GlcNAc
# How it was run: as §1
# [17] = molecular target: Gal(b1-3)GlcNAc(b1-2)Man
# How it was run: as §1
# [18] = molecular target: Gal(b1-3)GlcNAc(b1-3)Gal(b1-4)GlcNAc(b1-6)[Gal(b1-3)GlcNAc(b1-3)]Gal(b1-4)Glc
# How it was run: as §1
# [19] = molecular target: Gal(b1-3)[Fuc(a1-4)]GlcNAc(b1-2)Man(a1-3)[Gal(b1-3)[Fuc(a1-4)]GlcNAc(b1-2)Man(a1-6)]Man(b1-4)GlcNAc(b1-4)[Fuc(a1-6)]GlcNAc
# How it was run: as §1
# [20] = molecular target: Gal(b1-3)[GlcNAc(b1-6)]GalNAc
# How it was run: as §1
# [21] = molecular target: Gal(b1-3)[Neu5Ac(b2-6)]GalNAc
# How it was run: as §1
# [22] = molecular target: Gal(b1-4)GlcNAc(b1-2)Man(a1-6)[GlcNAc(b1-2)Man(a1-3)]Man(b1-4)GlcNAc(b1-4)GlcNAc
# How it was run: as §1
# [23] = molecular target: Gal(b1-4)GlcNAc(b1-2)[Gal(b1-4)GlcNAc(b1-6)]Man(a1-6)[GlcNAc(b1-4)][Gal(b1-4)GlcNAc(b1-2)[Gal(b1-4)GlcNAc(b1-4)]Man(a1-3)]Man(b1-4)GlcNAc(b1-4)[Fuc(a1-6)]GlcNAc
# How it was run: as §1
# [24] = molecular target: Gal(b1-4)GlcNAc(b1-3)Gal(b1-4)GlcNAc(b1-3)Gal(b1-4)GlcNAc(b1-2)[Gal(b1-4)GlcNAc(b1-3)Gal(b1-4)GlcNAc(b1-3)Gal(b1-4)GlcNAc(b1-6)]Man(a1-6)[Gal(b1-4)GlcNAc(b1-3)Gal(b1-4)GlcNAc(b1-3)Gal(b1-4)GlcNAc(b1-2)Man(a1-3)]Man(b1-4)GlcNAc(b1-4)[Fuc(a1-6)]GlcNAc
# How it was run: as §1
# [25] = molecular target: Gal(b1-4)GlcNAc(b1-3)Gal(b1-4)GlcNAc(b1-3)Gal(b1-4)GlcNAc(b1-3)Gal(b1-4)GlcNAc(b1-3)Gal(b1-4)GlcNAc(b1-2)Man(a1-3)[Gal(b1-4)GlcNAc(b1-3)Gal(b1-4)GlcNAc(b1-3)Gal(b1-4)GlcNAc(b1-3)Gal(b1-4)GlcNAc(b1-3)Gal(b1-4)GlcNAc(b1-2)Man(a1-6)]Man(b1-4)GlcNAc(b1-4)[Fuc(a1-6)]GlcNAc
# How it was run: as §1
# [26] = molecular target: Gal3S6S(b1-4)GlcNAc
# How it was run: as §1
# [27] = molecular target: Gal4S(b1-4)GlcNAc
# How it was run: as §1
# [28] = molecular target: Gal6S(b1-3)GlcNAc6S
# How it was run: as §1
# [29] = molecular target: GalNAc(a1-3)Gal
# How it was run: as §1
# [30] = molecular target: GalNAc(a1-3)GalNAc
# How it was run: as §1
binder,measurement,setting,value
B1,glycan array binding signal (z-score),[1],-0.229
same,glycan array binding signal (z-score),[2],-0.186
same,glycan array binding signal (z-score),[3],-0.229
same,glycan array binding signal (z-score),[4],-0.264
same,glycan array binding signal (z-score),[5],-0.221
same,glycan array binding signal (z-score),[6],4.9
same,glycan array binding signal (z-score),[7],4.46
same,glycan array binding signal (z-score),[8],4.44
same,glycan array binding signal (z-score),[9],4.28
same,glycan array binding signal (z-score),[10],2.54
same,glycan array binding signal (z-score),[11],5.52
same,glycan array binding signal (z-score),[12],-0.271
same,glycan array binding signal (z-score),[13],-0.251
same,glycan array binding signal (z-score),[14],-0.261
same,glycan array binding signal (z-score),[15],-0.259
same,glycan array binding signal (z-score),[16],-0.266
same,glycan array binding signal (z-score),[17],0.558
same,glycan array binding signal (z-score),[18],-0.246
same,glycan array binding signal (z-score),[19],-0.227
same,glycan array binding signal (z-score),[20],-0.265
same,glycan array binding signal (z-score),[21],-0.268
same,glycan array binding signal (z-score),[22],-0.239
same,glycan array binding signal (z-score),[23],-0.252
same,glycan array binding signal (z-score),[24],-0.25
same,glycan array binding signal (z-score),[25],-0.253
same,glycan array binding signal (z-score),[26],-0.266
same,glycan array binding signal (z-score),[27],-0.267
same,glycan array binding signal (z-score),[28],-0.242
same,glycan array binding signal (z-score),[29],4.18
same,glycan array binding signal (z-score),[30],4.53

# From the supplement of paper PMC8728848
